Source: PubChem BioAssay (NCI)
About 83,000 compounds went through this panel and 20% of them were active in at least one assay; those are over-represented in the sample as a whole.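 Percent growth is the endpoint: 0 to 100 indicates growth inhibition (40 means 60% inhibition), 0 means no net growth, and negative values indicate cell death.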 Values without a mark were called inactive. Activity calls are given as the source filed them. The calls were made as follows: active = growth percent below 10; inactive = the rest.

Assays:
Assay in all cases: NCI-60 one-dose screen, 48 h (100 = growth as untreated, 0 = no growth, -100 = all killed)
Details in all cases: 10 µM unless noted
[1] = test system: NCI-H23 lung
[2] = test system: NCI-H226 lung
[3] = test system: NCI-H322M lung
[4] = test system: HOP-62 NSCLC
[5] = test system: NCI-H460 lung
[6] = test system: HOP-92 NSCLC
[7] = test system: NCI-H522 lung
[8] = test system: A549/ATCC NSCLC
[9] = test system: 786-0 renal
[10] = test system: COLO 205 colon
[11] = test system: DU-145 prostate
[12] = test system: MALME-3M melanoma
[13] = test system: MDA-MB-231 breast
[14] = test system: RXF 393 renal
[15] = test system: SF-268 CNS
[16] = test system: SF-295 CNS
[17] = test system: SF-539 CNS
[18] = test system: UACC-257 melanoma
[19] = test system: M14 melanoma

SMILES	growth [1]	growth [2]	growth [3]	growth [4]	growth [5]	growth [6]	growth [7]	growth [8]	growth [9]	growth [10]	growth [11]	growth [12]	growth [13]	growth [14]	growth [15]	growth [16]	growth [17]	growth [18]	growth [19]
CN(C)c1ncc(C#Cc2c(F)cccc2F)c2ccccc12	89.9%	89.4%	88.5%	88.1%	84%	40.4%	70.7%	86.5%	105%	98.7%	97.4%	113%	80.2%	93.2%	87.2%	102%	94.5%	99%	86.3%
Fc1cccc(F)c1C#Cc1ccc2cccnc2c1	79.5%	101%	89.8%	89.5%	86%	82.4%	75.8%	82.6%	113%	96.4%	96.5%	90.3%	78%	101%	88.6%	101%	102%	88.2%	95.7%
CC(=O)c1cc2c(c(O)c1C)C(=O)C(=O)c1c(O)cccc1-2	-15.3% (active)	-69.7% (active)	-83.6% (active)	-78.5% (active)	-57.6% (active)	-43.9% (active)	-62.4% (active)	-66.8% (active)	-78.6% (active)	-75.4% (active)	-94.8% (active)	-83.1% (active)	-79.3% (active)	-90.2% (active)	-45.8% (active)	-82.5% (active)	-98.3% (active)	-95.7% (active)	-87.7% (active)
CC(=O)N1N=C(CCC(=O)c2nc3ccc([N+](=O)[O-])cc3[nH]2)OC1c1ccc(O)cc1 (stereo unspecified)	93.2%	101%	99%	91.2%	103%	118%	51.3%	106%	106%	92.3%	108%	94.4%	102%	111%	97.7%	96.4%	100%	103%	103%
CC(=O)c1cc2c(N)c(C(=O)Nc3cccc(Cl)c3)sc2nc1C	91%	87.3%	77.7%	90.4%	45.7%	58.3%	72.9%	39.3%	89.1%	40.7%	87.3%	102%	87.5%	79.7%	93.2%	84.3%	85.3%	82.5%	67.1%
C=C1C(=O)O[C@H]2[C@H]1CC/C(COC(=O)c1ccc(C#N)cc1)=C\CC[C@@]1(C)O[C@@H]21	54.4%	-0.563% (active)	68.1%	61.3%	53.7%	-35.8% (active)	-89.6% (active)	40.8%	22.9%	-77.7% (active)	18.4%	-22.4% (active)	2.94% (active)	-47.7% (active)	56.8%	73.3%	-32.3% (active)	52.2%	15.6%
S=c1[nH]nc(Cn2c3ccccc3c3ccncc32)o1	107%	107%	106%	95.1%	100%	109%	91.3%	90.7%	99.2%	104%	108%	100%	100%	112%	103%	108%	101%	89.7%	101%
CCCCCn1ncc(-c2c(O)c(O)cc3c(O)c(-c4c(C)cc5c(-c6cnn(CCCCC)n6)c(O)c(O)cc5c4O)c(C)cc23)n1	-15.1% (active)	-3.01% (active)	33.7%	4.15% (active)	-3.01% (active)	-23.8% (active)	-56.2% (active)	6.6% (active)	-10.2% (active)	-6.73% (active)	22.9%	27%	32.9%	-4.68% (active)	5.18% (active)	10%	3.31% (active)	16.2%	-20.8% (active)
Cc1cn(-c2nc3c(c(NCc4ccccc4)n2)COCC3)c2cccc(C(N)=O)c12	58.8% [0.5 µM]	56.4% [0.5 µM]	98.8% [0.5 µM]	76.3% [0.5 µM]	45.8% [0.5 µM]	87.7% [0.5 µM]	69.5% [0.5 µM]	84% [0.5 µM]	40.9% [0.5 µM]	87.8% [0.5 µM]	87.6% [0.5 µM]	82.9% [0.5 µM]	58.5% [0.5 µM]	43.6% [0.5 µM]	76.9% [0.5 µM]	36.1% [0.5 µM]	84.6% [0.5 µM]	68.1% [0.5 µM]	55.2% [0.5 µM]
C=C1C(=O)O[C@H]2[C@H]1CC/C(COC(=O)c1cc(OC)c(OC)c(OC)c1)=C\CC[C@@]1(C)O[C@@H]21	8.29% (active)	-12.1% (active)	52.9%	22%	16.1%	-59.5% (active)	-88.4% (active)	24.7%	-90.9% (active)	-73.4% (active)	-23.8% (active)	-57.7% (active)	-39% (active)	-87.8% (active)	16.5%	51%	-48.3% (active)	-41.3% (active)	-36.7% (active)
O=[N+]([O-])c1ccc(NS(=O)(=O)c2ccccc2)c2ccccc12	34.3%	59.4%	71.9%	50.6%	38.2%	1.99% (active)	18.2%	57.1%	51.5%	59.1%	62.4%	18.8%	70.1%	41.6%	42.3%	43%	45.1%	16.3%	41%
O=C(Cn1c2ccccc2c2ccncc21)N/N=C/c1cc(O)c(O)c(O)c1	103%	105%	108%	104%	101%	111%	84.5%	101%	105%	110%	104%	112%	101%	97.7%	98.1%	110%	93.1%	98.8%	110%
COc1ccc(-c2coc3c(CO)c(O)ccc3c2=O)cc1	79.5%	61.7%	52.9%	53%	32.7%	55.8%	67.2%	90.5%	90.3%	115%	9.29% (active)	21.3%	25%	-27.4% (active)	22.2%	23.1%	47.9%	90.3%	75.5%
O=C(Nc1ccccc1Cl)c1c[nH]c(=O)c(-c2ccc(N3CCCOC4(CC4)C3)cc2)c1	46.9%	50.9%	78%	69.7%	63.8%	70.4%	53.6%	57.8%	68.2%	81.4%	77.6%	70%	77.7%	81.2%	69.8%	55.3%	76%	38%	74.9%
